A selection: hits, their analogues and other compounds. The true share with any hit is near 10%.
PNC inhibitor = perinucleolar compartment assembly inhibition | PC3M PTB-GFP, PNC prevalence imaging, 16 h; stronger effect = lower value | activity change (PNC), negative = inhibition, % at 10 µM | 3.1% of 140,000 active | AID 2417;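 active means readout at or below -70, meaning at least 70% loss of cells showing the perinucleolar compartment, a nuclear body marking cancer cells; inconclusive means readout between -30 and a set limit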;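 further: plate controls were DMSO wells for no effect and camptothecin positive control wells for full effect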
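PC3M cells stably expressing PTB-GFP, 750–1000 cells/well, treated 16 h at 37 °C with compound (23 nl of library stock), in duplicate. After paraformaldehyde fixation and Hoechst stain, imaged at 20x; PNC prevalence scored by image analysis.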
HPGD inh = inhibitors of human 15-hydroxyprostaglandin dehydrogenase (HPGD). purified HPGD, NADH fluorescence kinetic, PGE2 substrate. Potency, µM, inactives show top-dose activity change, negative = inhibition, usual class: inhibitors. 4.3% of 150,000 active. P15428. AID 894; active means well fitted inhibition curve with a large enough effect, not every such curve was filed as active; inconclusive means small, poorly fitted or top-dose-only effect, or another doubt; inactive means no such curve, though single readings can be large or run the other way; further: potency means the concentration at half of the fitted maximal effect
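NADH formation kinetics: reaction with 30 uM PGE2 and 1 mM NAD+ (final), 20 nM enzyme, Tris-HCl pH 8 with Tween 20, after 15 min compound preincubation at room temperature. Fluorescence change, last versus first of five reads.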
aGal spleen mod = alpha-galactosidase A (human) modulation; P06280; human spleen homogenate, 4MU-alpha-Gal fluorescence, 40 min; Potency, µM (titrated, usually from 80 µM), for inactives: at the top dose activity change, negative = inhibition, most hits filed as inhibitors; 0.008% of 240,000 active; AID 2107;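 further: potency means the concentration at half of the fitted maximal effect; 0% = enzyme with vehicle and -100% = no enzyme basal signal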
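Fluorogenic readout (Ex 365/Em 440 nm) of 4-methylumbelliferone released from 1 mM 4-MU-alpha-galactoside by spleen homogenate, 40 min at 37C, pH 5.0. Data normalized to no-enzyme and enzyme controls; Hill-equation AC50 from compound titrations.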
GLA inh pH 4.5 = alpha-galactosidase A (human) inhibition, pH 4.5; 230,000 tested, under 10 active; activity change, negative = inhibition, % at 105 µM; purified enzyme, 4-MU-alpha-Gal fluorescence, pH 4.5; P06280;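 further: 0% = full activity with enzyme and -100% = basal without enzyme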
12-hLO inh = blocks human 12-lipoxygenase activity. P18054. purified 12-hLO, xylenol orange hydroperoxide absorbance. Potency, µM (highest dose often 57.1 µM), for inactives: at the top dose activity change, negative = inhibition, actives largely listed as inhibitors. 0.12% of 150,000 active. AID 1452; further: potency means the concentration at half of the fitted maximal effect; nearly all actives have a fitted effect of over 55% in size
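Lipoxygenase turnover measured by absorbance at 573 and 405 nm after Fe-XO development. Human 12hLO 150 nM, arachidonate 40 uM, pH 7.0 Hepes buffer with detergent; 15 min compound preincubation, 30 min reaction.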
ALDH1A1 inh = ALDH1A1 (human) enzyme inhibition; Purified ALDH1A1, NADH fluorescence, propionaldehyde substrate; Potency, µM (top dose mostly 75.3 µM), without a hit: top-dose activity, negative = inhibition, hits mostly inhibitors; 7.3% of 220,000 active; active means well fitted inhibition curve with a large enough effect, not every such curve was filed as active; inconclusive means small, poorly fitted or top-dose-only effect, or another doubt; inactive means no such curve, though single readings can be large or run the other way;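 further: potency means the concentration at half of the fitted maximal effect; plate controls were no enzyme wells and a reference inhibitor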
Target sequence (P00352 whole entry, looked up): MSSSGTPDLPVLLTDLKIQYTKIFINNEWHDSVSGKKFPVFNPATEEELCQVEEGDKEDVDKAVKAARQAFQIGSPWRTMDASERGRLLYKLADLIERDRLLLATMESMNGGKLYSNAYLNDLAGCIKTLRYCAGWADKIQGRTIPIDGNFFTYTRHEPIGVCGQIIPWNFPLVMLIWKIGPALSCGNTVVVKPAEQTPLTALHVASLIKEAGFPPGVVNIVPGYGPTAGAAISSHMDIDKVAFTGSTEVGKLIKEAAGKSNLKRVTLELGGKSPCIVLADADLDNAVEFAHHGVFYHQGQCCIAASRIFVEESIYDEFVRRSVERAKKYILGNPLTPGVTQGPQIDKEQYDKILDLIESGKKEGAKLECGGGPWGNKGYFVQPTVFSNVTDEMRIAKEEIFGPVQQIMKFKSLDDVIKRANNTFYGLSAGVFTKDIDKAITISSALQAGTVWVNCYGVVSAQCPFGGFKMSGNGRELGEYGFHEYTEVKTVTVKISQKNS
Active calls of the source: *; ? = inconclusive; · = no result shown; [ ] = dose if it differs, or a comment. Unless noted, the call rests on the fitted dose curve; in most records, active means well fitted curve in the direction sought with a large enough effect; inconclusive means small, poorly fitted or top-dose-only effect, or another doubt; inactive means no such curve, though single readings can be large; an effect the other way counts as inactive or inconclusive. Unless noted, on the % scale 0 is the no-effect control and ±100 the full control effect.

SMILES	PNC inhibitor	HPGD inh	aGal spleen mod	GLA inh pH 4.5	12-hLO inh	ALDH1A1 inh
NNC(=O)c1ccc[n+](CCc2ccccc2)c1	·	-7%	·	·	3%[11.4 µM]	1%[13.5 µM]
Nc1ccccc1SCc1ccccc1	·	·	-5%	4	·	3%
O=C(Cc1ccccc1)Nc1nc2ccccc2[nH]1	46	-6%	0%	-7	0%	18µM*
Clc1ccc(OCCCc2nc(-c3ccncc3)no2)c(Cl)c1	4	28µM*	11%	-24	-15%	-4%
O=C(c1ccc(Cl)cc1)N1CCC(O)(CSc2ccccc2)CC1	-91*	-3%	-11%	-17	2%	1.4µM*
CCOC(=O)c1c(N)sc(C(=O)OCCOC)c1C	·	·	2%	8	·	14µM*
CC(=Nc1ccccc1)C1=C(O)COC1=O	47	-9%	3%	-7	?	5.6µM*
CCS(=O)(=O)c1nnnn1-c1ccccc1S(C)(=O)=O	-117*	-5%	-1%	-5	-1%	?
CCCN1C(=O)C2(/C(=C(\O)c3ccc4c(c3)OCCO4)C(=O)C(=O)N2CCCOC)c2ccccc21 (stereo not given)	23	-11%	-4%	-26	2%	?
CCN(CC)CCNC(C(=O)Nc1ccc([N+](=O)[O-])cc1Br)c1ccccc1 (stereo not given)	-104*	-15%	-5%	-6	-3%	-10%
COc1ccc2c(c1)C(=O)[C@H](OC(=O)NCc1ccc3c(c1)OCO3)[C@@H](c1ccc(OC)c(Br)c1)O2	·	-4%	6%	7	·	6%
CCn1c(=O)c2c(n3c(=S)[nH]nc13)-c1ccccc1CC21CCCCC1	·	·	0%	-3	·	22µM*
CCC(N)(C(=O)O)c1ccc(C(=O)O)cc1 (stereo not given)	·	·	-12%	·	·	2%
CCOC(=O)c1ccc(Nc2c(CC)c(C)nc3ncnn23)cc1	-30	-24%	-10%	-8	2%	3%
CCOC(=O)C(=CNc1ccc(OC)cc1[N+](=O)[O-])C(=O)OCC	·	·	5%	-1	·	-7%
COc1ccc2c(c1)c(C(=O)N1CCN(C)CC1)c(C)n2-c1ccccc1	0	?	2%	-7	0%	14µM*
COc1ccc(C(CC(=O)N2CCN(c3ccccc3)CC2)c2c(OC)cc(OC)c3ccc(=O)oc23)cc1 (stereo not given)	·	·	14%	-10	·	·
O=C(O)C1CCCN1 (stereo not given)	·	·	5%	·	·	·
Cc1ccccc1-c1nc2sc3c(c2c(=O)n1N)CCCC3	?	25µM*	1%	-5	-5%	?
COc1ccc(CN=C2NN=C(c3cccc(OC)c3)CS2)cc1	·	·	-13%	-4	·	8.9µM*
CC(C)NC(=O)C1CCN(C(=O)c2cc3sccc3n2Cc2ccc(F)cc2)CC1	-22	0%	4%	-5	-1%	13µM*
O=C(CN1CCN(Cc2ccccc2)CC1)NCCNc1ccc([N+](=O)[O-])cn1	·	·	-4%	-11	·	9.5µM*
COc1ccc(-c2coc3ccc(OC4OC(COC(C)=O)C(OC(C)=O)C(OC(C)=O)C4OC(C)=O)c(OC(C)=O)c3c2=O)cc1 (stereo not given)	·	-4%	12%	-6	-3%	5%
N#Cc1cccc(NC(=O)N2CC[C@@]3(CCCN(C(=O)c4cnccn4)C3)C2)c1	·	-5%	2%	·	3%	?
Cc1ccc(S(=O)(=O)Oc2ccc(/C=C3/N=C(c4ccccc4)OC3=O)cc2)cc1	114	-25%	1%	-9	0%	8.9µM*
CN(Cc1ccccc1)C(=O)CSc1cc(=O)n(C)c2ccccc12	·	·	3%	0	·	12%
Cc1ccc(-n2ncc(Br)c(Br)c2=O)cc1	·	·	1%	-29	·	3.2µM*
CCC(=O)Nc1ccc(NC(=O)CSc2nnnn2-c2ccc3c(c2)OCCO3)cc1	·	·	10%	2	·	8%
Cc1ccc(-c2nnc(N3CC(C)OC(C)C3)c3ccccc23)cc1 (stereo not given)	·	·	-9%	15	·	?
C1=C(c2ccccc2)CCN(c2nc3ccccc3n3cnnc23)C1	6	14µM*	6%	-3	4%	28µM*

Screening data (PubChem)
